Assay results published in publication PMC9838217, “Structure of SALL4 zinc finger domain reveals link between AT-rich DNA binding and Okihiro syndrome”.
Residue numbers refer to the chain shown, from its start.

Legend:
Assay in all cases: HT-SELEX; high values mean tight binding
Details in all cases: protein: recombinant; vector His6-GST; dsDNA, one strand shown
SALL4 ZFC4 WT (HT-SELEX) = target: T1, SALL4 ZFC4 WT (HT-SELEX) (Mus musculus, UniProt Q8BX22 870-940)
T1 sequence: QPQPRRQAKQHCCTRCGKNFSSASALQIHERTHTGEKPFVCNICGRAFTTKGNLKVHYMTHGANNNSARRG
How it was run: (§1)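 Up to 6 cycles of selection were run in triplicate. In each, purified recombinant mouse SALL4 zinc finger cluster 4 (residues 870–940, 1 µg) was incubated with library DNA (1.5 µg first cycle, 200 ng later) in 100 µl of 10 mM Tris–HCl pH 7.5, 50 mM NaCl, poly(dI-dC), DTT for 10 min at room temperature, then complexes were captured on Ni2+ beads, washed and PCR-amplified; final pools were MiSeq-sequenced and scanned for 6-mers. Binding signal is each canonical k-mer's read fraction as fold change versus the initial random library.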

[1] = target: T2, SALL4 ZFC4 R900W (HT-SELEX) (Mus musculus, UniProt Q8BX22 870-940, R900W)
T2 sequence: T1 sequence with R31W
How it was run: as §1

[2] = target: T3, SALL4 ZFC4 G921D (HT-SELEX) (Mus musculus, UniProt Q8BX22 870-940, G921D)
T3 sequence: T1 sequence with G52D
How it was run: as §1

Sequence	binding signal (SALL4 ZFC4 WT (HT-SELEX)) [fold-change vs cycle 0]	binding signal [1] [fold-change vs cycle 0]	binding signal [2] [fold-change vs cycle 0]
AAGTCA	1.3 ± 0.0493	1.46 ± 0.0531	1.35 ± 0.0928
GTACCA	0.755 ± 0.0123	0.835 ± 0.0283	0.893 ± 0.0178
GAACGA	0.753 ± 0.0422	0.856 ± 0.0556	0.9 ± 0.0297
AAGAGA	1.45 ± 0.0335	1.67 ± 0.0544	1.48 ± 0.103
CCTATC	0.811 ± 0.0304	0.939 ± 0.00665	0.994 ± 0.0224
ATCTTG	1.3 ± 0.0534	1.44 ± 0.0813	1.38 ± 0.0795
TGAAAA	2.04 ± 0.151	1.73 ± 0.0528	1.57 ± 0.0962
CAGCAA	0.551 ± 0.0466	0.641 ± 0.0279	0.737 ± 0.0707
CTTAGA	1.28 ± 0.0284	1.45 ± 0.0641	1.36 ± 0.0933
AACTGC	0.6 ± 0.0299	0.647 ± 0.0277	0.741 ± 0.0348
TTAAAA	2.8 ± 0.232	2.26 ± 0.146	1.97 ± 0.21
CGCATA	0.489 ± 0.0286	0.499 ± 0.00702	0.636 ± 0.061
AAGTGT	1.24 ± 0.0333	1.35 ± 0.0203	1.3 ± 0.0159
ATTTGC	0.914 ± 0.0535	0.9 ± 0.0391	0.981 ± 0.0312
CAGATC	0.723 ± 0.0477	0.849 ± 0.0155	0.964 ± 0.0486
AAAGAT	2.08 ± 0.0847	2.1 ± 0.102	1.84 ± 0.163
CACCTA	0.824 ± 0.0556	0.915 ± 0.0444	0.976 ± 0.0474
AACGTA	1.18 ± 0.0508	1.3 ± 0.0339	1.23 ± 0.0704
GGTCAC	0.432 ± 0.0454	0.512 ± 0.0261	0.662 ± 0.0597
CTTTCC	0.771 ± 0.025	0.935 ± 0.0213	0.967 ± 0.0233
AGCGAT	0.553 ± 0.0342	0.644 ± 0.0243	0.766 ± 0.0387
GGGTAA	0.818 ± 0.0379	0.955 ± 0.0325	0.918 ± 0.0131
ACGTGG	0.369 ± 0.00823	0.462 ± 0.0221	0.54 ± 0.0513
ACACAG	0.726 ± 0.03	0.835 ± 0.00993	0.877 ± 0.04
CGGATC	0.362 ± 0.0382	0.438 ± 0.0155	0.571 ± 0.02
GAGCTA	0.677 ± 0.0225	0.747 ± 0.0353	0.858 ± 0.0136
ATAAAA	3.85 ± 0.323	2.43 ± 0.199	2.07 ± 0.279
CCTGGA	0.496 ± 0.0295	0.556 ± 0.0141	0.647 ± 0.0202
AAGGGA	0.928 ± 0.0784	1.09 ± 0.0682	1.03 ± 0.0363
GAGATC	0.836 ± 0.059	0.953 ± 0.0609	1.06 ± 0.0528
